Results taken from PubChem BioAssay (NCATS).
Calls of active or inactive are those of the source. The rule behind the calls is not given here.

What follows are molecules tested on HIV-1 nucleocapsid protein NCp7 (binding to TG oligonucleotide) (assay: HIV Nucleocapsid (AID 346;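 note: potency is for inhibitors that block NC binding and lower polarization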)). Conditions: HIV-1 NC / fluorescein-TGTGTGTG probe, fluorescence polarization.
Method in brief: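 Reagents dispensed (10 nM TG4xF, 100 nM HIV-1 NC), plates spun, compounds pin-transferred, then incubated 1 hr at room temperature before FP imaging. Buffer: Hepes pH 7.5, 250mM NaCl, 1uM ZnCl2, 100 uM TCEP, 5 mM 2-mercaptoethanol.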
Potency is the fitted concentration of half-maximal effect.

Row | SMILES | Potency
1 | COc1ccc(-n2c(=O)c(-c3cc(F)cc(F)c3)nc3cnc(N4CCNCC4)nc32)cc1 | > 20 µM (inactive)
2 | CN1CCN(c2ncc3nc(-c4cccs4)c(=O)n(CCc4ccccc4)c3n2)CC1 | > 20 µM (inactive)
3 | COC(=O)N1CCC2(CCN(C(=O)Nc3cccc(F)c3)CC2)CC1 | > 20 µM (inactive)
4 | O=C(c1ccncc1)N1CCC2(CC1)CN(c1ccncc1)C2 | > 20 µM (inactive)
5 | O=S(=O)(c1ccccc1)N1CCC2(CCN(Cc3nccs3)CC2)CC1 | > 20 µM (inactive)
6 | c1ccc(Nc2nc(-c3ccc4c(c3)OCO4)nc3ccccc23)cc1 | > 20 µM (inactive)
7 | COc1cccc(-c2cncnc2NCc2ccc(OC)cc2OC)c1 | > 20 µM (inactive)
8 | O=C(c1ccco1)N1CCC2(CCN(Cc3ccccc3)CC2)CC1 | > 20 µM (inactive)
9 | COCCn1c(=O)c(C)nc2cncnc21 | > 20 µM (inactive)
10 | FC(F)(F)c1cc(CN2CCCC3(CCNCC3)C2)cc(C(F)(F)F)c1 | > 20 µM (inactive)
11 | O=C(c1ccncc1)N1CCC2(CCCN(C(c3ccccc3)c3ccccc3)C2)CC1 | > 20 µM (inactive)
12 | COC(=O)N1CCC2(CCN(C(=O)Nc3ccc(OC)cc3)CC2)CC1 | > 20 µM (inactive)
13 | O=C(c1csnn1)N1CCC2(CC1)CN(c1cccc(-c3ccccc3)c1)C2 | > 20 µM (inactive)
14 | Cc1cccc(CNc2ncncc2-c2ccccc2C)c1 | > 20 µM (inactive)
15 | Cc1cccc(CNc2cc(-c3ccccc3Cl)ncn2)c1 | > 20 µM (inactive)
16 | CS(=O)(=O)Nc1cccc(-c2ccc3ncnc(NCCN4CCOCC4)c3c2)c1 | > 20 µM (inactive)
17 | COC(=O)N1CCC2(CCN(Cc3cc(C(F)(F)F)cc(C(F)(F)F)c3)CC2)CC1 | > 20 µM (inactive)
18 | N#Cc1cccc(NC(=O)N2CC[C@@]3(CCCN(C(=O)c4ccncc4)C3)C2)c1 | > 20 µM (inactive)
19 | CC(=O)N1CCC2(CCCN(Cc3ccccc3)C2)CC1 | > 20 µM (inactive)
20 | COCC(=O)N1CCC2(CC1)CN(c1cccc(-c3ccccc3)c1)C2 | > 20 µM (inactive)

Row | SMILES | Potency
21 | Cn1c(=O)c(-c2cccs2)nc2cnc(Oc3ccccc3)nc21 | > 20 µM (inactive)
22 | Cc1ccccc1-c1cc(N(C)C)ncn1 | > 20 µM (inactive)
23 | Cn1c(=O)c(CCc2ccccc2)nc2cnc(N3CCOCC3)nc21 | > 20 µM (inactive)
24 | COc1ccc(-n2c(=O)c(C)nc3cnc(N4CCNCC4)nc32)cc1 | > 20 µM (inactive)
25 | COCCNc1ccnc(-c2c(C)noc2C)n1 | > 20 µM (inactive)
26 | Cn1c(=O)c(-c2cc(F)cc(F)c2)nc2cncnc21 | > 20 µM (inactive)
27 | CCNc1ncc2nc(CCc3ccccc3)c(=O)n(-c3ccccc3)c2n1 | > 4 µM (inactive)
28 | CN(C)C(=O)c1ccc(-c2cncnc2NCc2ccccc2)cc1 | > 20 µM (inactive)
29 | COc1cccc(Cn2c(=O)c(-c3cccc(C#N)c3)nc3cnc(N4CCOCC4)nc32)c1 | > 20 µM (inactive)
30 | CCNc1ncc2nc(-c3ccc(OC)cc3)c(=O)n(CCC#N)c2n1 | > 20 µM (inactive)
31 | CN1CCN(c2nc(-c3cccc(NS(C)(=O)=O)c3)nc3ccccc23)CC1 | > 20 µM (inactive)
32 | N#Cc1cccc(NC(=O)N2CCCC3(CCN(C(=O)c4cnccn4)CC3)C2)c1 | > 20 µM (inactive)
33 | COc1ncc2nc(-c3ccc(Cl)cc3)c(=O)n(CCC#N)c2n1 | > 20 µM (inactive)
34 | Cn1c(=O)c(-c2ccc(Cl)cc2)nc2cnc(OCc3ccccc3)nc21 | > 20 µM (inactive)
35 | c1ccc(CNc2ccnc(-c3cccnc3)n2)cc1 | > 20 µM (inactive)
36 | O=C(c1cccc(F)c1)N1CCC[C@@]2(CCN(C(c3ccccc3)c3ccccc3)C2)C1 | > 20 µM (inactive)
37 | COc1ccccc1CNc1ccnc(-c2ccc(C(=O)N(C)C)cc2)n1 | > 20 µM (inactive)
38 | Cc1noc(C)c1C(=O)N1CCC2(CCCN(c3ccncc3)C2)CC1 | > 20 µM (inactive)
39 | O=S(=O)(c1ccccc1)N1CCC2(CCN(c3ncccn3)CC2)CC1 | > 20 µM (inactive)
